Reference: ChEMBL document CHEMBL3988442, “University of Dundee, Small-Polar-MMV Screening Library” (2021)
In all, about 48,000 compounds went through this assay and about 13,000 (27%) showed an effect of 50% or more. Some of the results follow.

Each compound was assayed on Wolbachia pipientis (assay: Anti-Wolbachia Cell-Based Screen). Conditions: 5 µM.
Assay type: functional
Parameters: scale not given: in the data most compounds retested in dose-response had high values
With CCN1CCN(C2CCN(Cc3ccc(Cl)s3)CC2)C1=O the “Percent Effect” value was -13.73%. For CCc1nnc2n1CCN(Cc1csc(-c3ccccc3F)n1)C2, the “Percent Effect” value was -7.505%. With CCOC(=O)NC(CNC(=O)c1ccccn1)CC(C)C (stereo unspecified) the “Percent Effect” value was -0.8901%. For CCc1nc(NS(=O)(=O)c2ccc(F)cc2C)no1, the “Percent Effect” value was -5.54%. In the case of Cc1cc(C(=O)N2CCC3(CC2)c2nc[nH]c2CCN3CC(C)C)no1, the “Percent Effect” value is reported as -20.9%. With CC(C)COCC1CN(Cc2cnn(C)c2)Cc2ncn(C)c21 (stereo unspecified) the “Percent Effect” value was 123.1%. With CCOCCNCc1cc(O)c2cc(C)ccc2n1 the “Percent Effect” value was -3.741%. For Cc1ccsc1CNc1ccccc1C(=O)N1CCNC(=O)C1, the “Percent Effect” value was 4.147%. With CC(C)C(C)N(C(=O)c1cc2c([nH]c1=O)CCCC2=O)C1CC1 (stereo unspecified) the “Percent Effect” value was -5.669%. O=C(O)C(F)(F)F.O=C(O)C(F)(F)F.c1csc(CN2CCO[C@@H]3CN(C4CCOCC4)C[C@@H]3C2)c1 was tested, and the “Percent Effect” value was -1.995%. In the case of Cc1nc2cc(C(=O)N3C[C@@H](C(=O)O)[C@H](c4ccncc4)C3)ccc2[nH]1, the “Percent Effect” value is reported as -0.783%. With COc1ccc(CN2C[C@@H]3CN(Cc4ccncc4)C[C@@H]3C2=O)cc1.O=C(O)C(F)(F)F.O=C(O)C(F)(F)F the “Percent Effect” value was -12.53%. For CC(Cn1cccn1)C(=O)N1CCC(NS(C)(=O)=O)CC1 (stereo unspecified), the “Percent Effect” value was -5.413%. In the case of CCC(=O)NCC(=O)Nc1ncc(I)cc1C, the “Percent Effect” value is reported as -1.135%. In the case of COc1cc(C)nc(N2CCN(C(=O)CCc3ccco3)CC2)n1, the “Percent Effect” value is reported as 12.06%. With Cl.Cn1nc(C2CCCN(Cc3cccs3)C2)c2nccnc21 (stereo unspecified) the “Percent Effect” value was 122.9%. In the case of CCCN1CCC(N(C)CCC(=O)Nc2ccccc2SC)CC1, the “Percent Effect” value is reported as -1.207%. For O=S(=O)(Cc1ccc(F)cc1)N1CCN(CC(O)C2CC2)CC1 (stereo unspecified), the “Percent Effect” value was -13.11%. Cc1cnn(CC2CN(CC(=O)N(C)Cc3cccs3)CCO2)c1 (stereo unspecified) was tested, and the “Percent Effect” value was -3.9%. Cc1cccc(CN2CCC(c3nnsc3S(C)(=O)=O)CC2)n1 was tested, and the “Percent Effect” value was 122.9%. COc1cccc(OCCNS(C)(=O)=O)c1 was tested, and the “Percent Effect” value was 78.58%. In the case of CCCOCC(=O)N1CCc2nc(NC)nc(C(=O)N3CCCC3)c2C1, the “Percent Effect” value is reported as 106.3%. In the case of O=C(O)C(F)(F)F.c1cnc(N2CCO[C@H]3[C@H](OCC4CCOCC4)CC[C@@H]32)nc1, the “Percent Effect” value is reported as 109.2%. For O=C(NCc1ccco1)[C@H]1C[C@H]2OCC[C@H]2N(C(=O)c2ccco2)C1, the “Percent Effect” value was -11.04%. With Cc1nc(CN2CCc3cc(C(=O)O)c(N(C)C)nc3CC2)cs1.O=C(O)C(F)(F)F.O=C(O)C(F)(F)F the “Percent Effect” value was 99.11%. With O=C(NCCNc1cnccn1)N1CCCC(N2CCCC2)C1 (stereo unspecified) the “Percent Effect” value was 106%. With O=c1oc(-c2cccs2)nn1CC1(O)CCCCC1 the “Percent Effect” value was -6.599%. With CCOc1cccc(C(=O)N2C[C@H]3CC[C@@H]2CN(C(=O)C2CCC2)C3)c1 the “Percent Effect” value was -8.209%. With CN(Cc1ccc([S+](C)[O-])cc1)c1ccc(Br)cn1 (stereo unspecified) the “Percent Effect” value was -27.32%. In the case of NC(=O)c1cnn2c(C3CCCN(C4CCOCC4)C3)ccnc12 (stereo unspecified), the “Percent Effect” value is reported as 143.8%. For CS(=O)(=O)NCCCNc1ccc(C(F)(F)F)cc1C#N, the “Percent Effect” value was -7.983%. Cn1ccnc1C(=O)NC[C@H]1OC[C@@H]2CCN(S(C)(=O)=O)C[C@@H]21 was tested, and the “Percent Effect” value was -43.59%. CCNC(=O)CN(Cc1ccoc1)C1CCCCC1 was tested, and the “Percent Effect” value was -9.878%. With N#Cc1cc(S(N)(=O)=O)ccc1NC1CCc2cc(Cl)ccc21 (stereo unspecified) the “Percent Effect” value was -7.649%. For CCCOCC1CCN(C(=O)Cn2cccc(C(F)(F)F)c2=O)C1 (stereo unspecified), the “Percent Effect” value was -13.09%. COc1ccc(-c2cc(=O)n3c(n2)CCCCC3)cc1 was tested, and the “Percent Effect” value was 99.63%. In the case of COCCNC(=O)C(C)S(=O)(=O)c1ccc(OC)cc1 (stereo unspecified), the “Percent Effect” value is reported as -5.557%. For Cc1ccccc1Oc1ncccc1CNS(=O)(=O)N(C)C, the “Percent Effect” value was -17.53%. For Cc1ccccc1C1(O)CCN(C(=O)CCc2cn3ccccc3n2)C1 (stereo unspecified), the “Percent Effect” value was -1.584%. N#CCCCS(=O)(=O)NC1(c2cccc(Cl)c2)CC1 was tested, and the “Percent Effect” value was 95.05%. COc1ccc(-c2ccc(C(=O)NS(C)(=O)=O)c(F)c2)cc1 was tested, and the “Percent Effect” value was -4.531%. For Cc1nccn1-c1ccc(CNS(=O)(=O)N2CCC(C)CC2)cn1, the “Percent Effect” value was 2.013%. With COc1cnc(C2(O)CCN(C(=O)c3ccccn3)CC2)c(OC)n1 the “Percent Effect” value was 107.9%. In the case of CN(Cc1cc2n(n1)CCN(C(=O)c1cccnc1)C2)Cc1nccs1, the “Percent Effect” value is reported as 89.98%. For CN(Cc1ccccn1)C(=O)[C@]12COC[C@H]1CN(Cc1cnn(C)c1)C2, the “Percent Effect” value was -17.57%. In the case of COc1ccc(CNC[C@@]2(COc3cccnc3)C[C@@H](O)[C@@H](O)C2)cc1.Cl, the “Percent Effect” value is reported as -5.616%. In the case of OC1(CNC2CCN(c3ccccn3)CC2)CCc2ccccc21 (stereo unspecified), the “Percent Effect” value is reported as 6.779%. In the case of CCc1nccn1C1CCCN(C(=O)c2ccc3c(c2)OCCO3)C1 (stereo unspecified), the “Percent Effect” value is reported as 89.9%. For CCc1nc(C2CCCN2C(=O)c2ccc3c(c2)nc(C)n3C)no1 (stereo unspecified), the “Percent Effect” value was 0.7608%. For O=C1OCCN1CCNCC1(O)CCCN(CCC2CCCCC2)C1=O (stereo unspecified), the “Percent Effect” value was 3.585%. In the case of Cc1cc(N(C)Cc2ncc(-c3ccccc3C(=O)O)s2)ncn1, the “Percent Effect” value is reported as 81.06%.
